Reference: PubChem BioAssay (NCI)
This is part of a sample that, as a whole, favours compounds with a hit. Of some 83,000 tested, about 20% had one in any assay.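 48-hour exposure, single concentration, 96-well plates; percent growth endpoint where 0 means no net growth. Active: below 10.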 Values without a mark were called inactive. Active and inactive are the calls of the source.

System: SF-295 CNS
Experiment: NCI-60 one-dose screen, 48 h (100 = growth as untreated, 0 = no growth, -100 = all killed)
Conditions: 10 µM unless noted

Structure (SMILES) | growth
OCCCCc1nccc2c1[nH]c1ccccc12 | 102%
CCCn1nc(-c2ccccc2)c2c(-c3ccccc3)onc2c1=O | 74.3%
Cc1cc(N(CCCNc2ccnc3cc(Cl)ccc23)Cc2ccccn2)nc(N2CCCC2)n1 | 75.5%
C=C(C)[C@@H]1CC[C@]2(CN)CC[C@]3(C)[C@H](CC[C@@H]4[C@@]5(C)CCC(N)[C@@](C)(CO)[C@@H]5CC[C@]43C)[C@@H]12 (some centres not stated) | 87.8%
COc1ccc(-n2ncn(CCCCCCn3cnn(-c4ccc(OC)cc4)c3=O)c2=O)cc1 | 93.6%
O=C(NC1CCOCC1)c1ccc2c(c1)CN(c1ncc(Cc3cccc(-n4cccn4)c3)s1)CC2 | 62.5%
C=C(CNCCc1ccc(O)cc1)[C@@H]1CC[C@]2(COC3CCCCO3)CC[C@]3(C)[C@H](CC[C@@H]4[C@@]5(C)CCC(NCCO)C(C)(C)[C@@H]5CC[C@]43C)[C@@H]12 (some centres not stated) | -82.4% (active)
Cc1c(C(=O)O[C@H]2[C@@H]3[C@H](C)CC[C@H]3[C@]3(C)O[C@@]2(C2CCCCC2)C[C@H]3OC(=O)CO)ccc2ccccc12 | 36.8%
COc1ccc(Oc2nc(Nc3ccc(N4CCCCC4)nc3)ncc2NC(=O)c2cc(OC)cc(OC)c2)cc1 | 23.7%
O=C(Oc1ccc[nH]c1=O)c1cc([N+](=O)[O-])cc([N+](=O)[O-])c1 | 113%
Cc1cc(N2CCCCC2)nc(N(CCNc2ccnc3cc(Cl)ccc23)Cc2ccccn2)n1 | 21.5%
CCCCOc1ccc(NC(=O)n2nc(N=NN(C)C)c3ccc(Cl)cc32)cc1 | 101%
